Assay results: PubChem BioAssay AID1986 (Sanford-Burnham Center for Chemical Genomics, 2009)
The campaign covered roughly 290,000 compounds. About 890 (0.31%) were called active. Cut-off read from the data, not from the text of the source: active = inhibition mostly above about 52% (no sharp cut-off); inactive = mostly below about 76%. For the sample, actives were picked, then their nearest neighbours and some compounds at random.

Experiment: cell-free HIV fusion peptide-binding blockers – biochemical, uHTS, fluorescence dequenching, primary screen (AID 1986)
Settings: 30 min, stronger effect = higher value
[1] = measured here: repeat confirmation average inhibition, at 18.6 µM

Structure (SMILES)	inhibition (at 20 µM)	inhibition [1]
Cc1nn(CC(=O)N2CCCC2)c(=O)c2nn(-c3ccccc3)c(C)c12	0.3% (inactive)	
COc1ccc2c(ccc[n+]2CC(=O)c2ccccc2)c1	1.3% (inactive)	
O=C(O)CCCCCNC(=O)c1ccc(C(=O)NCCCCCC(=O)O)cc1	0.3% (inactive)	
O=C(O)c1c2c(nc3ccccc13)/C(=C/c1ccc(O)cc1)CCC2	6.1% (inactive)	
O=C(Nc1sc2c(c1C(=O)O)CCC2)c1ccccc1	12.1% (inactive)	
CN1CCN(C(=O)CCN2C(=O)c3ccccc3C2=O)CC1	-0.4% (inactive)	
CCC(C)[C@H](NC(=O)[C@@H]1Cc2c([nH]c3ccccc23)C2c3ccccc3C(=O)N21)C(=O)N1CCC[C@@H]1C(=O)O (stereo not given in full)	6.9% (inactive)	
O=C(Nc1nnc(-c2ccco2)s1)C1CCCCC1	2.3% (inactive)	
CCCOc1cccc(C(=O)N(Cc2ccc(OC)c(OC)c2)C2CCS(=O)(=O)C2)c1 (stereo not given)	1% (inactive)	
COc1c(Br)cc(Br)cc1/C=N/NC(=O)c1ccncc1	-1% (inactive)	
S=C(Nc1ccc(Oc2ccccc2)cc1)N1CCOCC1	-0.2% (inactive)	
O=C(Cc1cccs1)N/N=C/c1ccco1	5% (inactive)	
N#CC1CC(c2ccccc2)=NN1c1ccccc1[N+](=O)[O-] (stereo not given)	-3.1% (inactive)	
O=C(Nc1cccc(O)c1)c1ccc([N+](=O)[O-])cc1Cl	0.3% (inactive)	
CC1=CN2C(=N)/C(=C/c3ccco3)C(=O)N=C2S1	7.9% (inactive)	
Cc1nn(-c2ccccc2)c(Cl)c1/C=N/Nc1ccc(S(=O)(=O)Nc2ccccc2C(=O)O)cc1[N+](=O)[O-]	73% (active)	
COC(=O)c1cc(C(=O)c2ccccc2)n2c(=O)/c(=C\N(C)C)sc12	2.2% (inactive)	
COc1ccccc1-c1ccc(/C=C2/C=C(CC(C)C)OC2=O)o1	40.1% (inactive)	
O=C(CCc1nc2ccccc2[nH]c1=O)N/N=C/c1ccccc1	-0.5% (inactive)	
COc1ccccc1C(=O)NNC(=O)c1ccc2ccccc2c1	0.5% (inactive)	
COC(=O)CC1COc2ccccc2N1C(=O)c1ccc(Cl)cc1 (stereo not given)	-3% (inactive)	
Cc1ccc(S(=O)(=O)N(CC(=O)Nc2ccccc2C(=O)O)c2ccccc2)cc1	10.7% (inactive)	
c1ccc(C2=Nc3c(ccc4ccccc34)C(c3ccncc3)=NN2)cc1	-3% (inactive)	
O=C(Oc1cccc(-n2cnnn2)c1)c1ccco1	12% (inactive)	

Structure (SMILES)	inhibition (at 20 µM)	inhibition [1]
O=C1C=C(O)c2cccc3cccc1c23	9% (inactive)	
O=C(O)CC(C(=O)O)N1C(=O)/C(=C/c2ccc(-c3nc4ccccc4s3)o2)SC1=S (stereo not given)	99% (active)	66.9%
CCn1cc(C(=O)NCCc2ccccc2C)c(=O)c2ccc(C)nc21	-1.3% (inactive)	
O=C(O)C(Cc1ccccc1)N1C(=O)/C(=C/c2ccccc2)SC1=S (stereo not given)	21.1% (inactive)	
O=C(Cc1cccs1)N/N=C/C=C/c1ccco1	31.2% (inactive)	
O=C(O)c1ccc(COc2ccccc2/C=C2\NC(=O)N(Cc3ccccc3)C2=O)cc1	31.4% (inactive)	
COc1ccc(N(CC(=O)N2CCc3ccccc3C2)S(C)(=O)=O)cc1	-1.6% (inactive)	
Cc1ccc(NC(=O)COC(=O)Cn2cnc3c2c(=O)n(C)c(=O)n3C)c(Cl)c1	1.4% (inactive)	
COc1ccc([C@@H]2[C@H]3CN(C(C)=O)CC=C3C(C#N)=C(N)C2(C#N)C#N)c2ccccc12	-3.1% (inactive)	
Cc1c(N=C2N=C(NC(=O)c3ccc(F)cc3)c3ccccc32)c(=O)n(-c2ccccc2)n1C	74.4% (active)	
COc1cccc(/C=c2\sc3nc(-c4cccs4)nn3c2=O)c1OC	2.8% (inactive)	
N#C/C(=C\c1ccc(-c2ccc(F)cc2)o1)C(=O)Nc1nc(-c2cccs2)cs1	14.4% (inactive)	
CC(C)/C=C1\CC/C(=C\c2ccc(N(C)C)cc2)C1=O	37.1% (inactive)	
C=CCN(C(=O)CN1CCCCC1)c1nc(-c2ccccc2)cs1	-1.5% (inactive)	
Clc1ccccc1OCCN1CCC(Cc2ccccc2)CC1	-0.6% (inactive)	
COc1cc(N2CCCC2)c(OC)cc1/C=C(/C#N)c1cccc(Br)c1	51.2% (active)	65.1%
COc1ccc2cc(CN(CC3CCCO3)S(=O)(=O)c3ccccc3)c(=O)[nH]c2c1 (stereo not given)	1.4% (inactive)	
CCc1c(-c2ccccc2)nc2sc3c(c2c1N)CCCC3	0.7% (inactive)	
CCOC(=O)C1=C(C)N(CC)C(=S)NC1c1ccccc1OC(F)F (stereo not given)	-2% (inactive)	
COc1ccc(CN2C(=O)Cc3c2nc(N)c2c(N)nc(N4CCCCC4)c(C#N)c32)cc1	23.9% (inactive)	
CCn1c(C)c(C(C)=O)c(N2CCN(c3ccccn3)CC2)nc1=S	6.8% (inactive)	
O=C(O)c1cccc(-c2ccc(/C=c3/sc4nc5ccccc5n4c3=O)o2)c1	78% (active)	
O=C(O)CN1C(=O)/C(=C\c2ccccc2OCc2ccc(F)cc2)SC1=S	60.3% (inactive)	36.9%
CCOc1ccc(C(Nc2cccnc2)c2cc(Cl)c3cccnc3c2O)cc1 (stereo not given)	17.1% (inactive)	

Structure (SMILES)	inhibition (at 20 µM)	inhibition [1]
CCc1cccc(NC(=O)CN(C)S(=O)(=O)c2cccs2)c1	27.6% (inactive)	
CCOc1ccc(-n2c(C)cc(/C=C3/C(=N)N4C(=NC3=O)SN=C4S(C)(=O)=O)c2C)cc1	66.6% (active)	
CC1=CC2=NC(=O)/C(=C/c3coc4ccc(Cl)cc4c3=O)C(=N)N2O1	99.7% (active)	62.3%
Cc1cccc(NC(=O)CC2Nc3cccc4cccc(c34)NC2=O)c1 (stereo not given)	-5.8% (inactive)	
Cc1nc(C2COc3ccccc3O2)sc1C(=O)O (stereo not given)	1.6% (inactive)	
O=C(O)CCCNc1cc(N2CCN(C(=O)c3ccco3)CC2)c2noc3c2c1C(=O)c1ccccc1-3	70% (active)	
O=[N+]([O-])c1cc(/C=N\Nc2nccs2)ccc1O	71.1% (active)	
c1ccc(CCn2nnnc2CN2CCc3ccccc32)cc1	1.1% (inactive)	
CC(=O)Nc1sc(/C(C#N)=C\c2cccc(Cl)c2)nc1-c1ccc(C)cc1	61.1% (active)	75.8%
COc1ccc(-c2nn(-c3ccccc3)cc2/C=C2/SC(=S)N(CCC(=O)O)C2=O)cc1	-0.4% (inactive)	
CCN(CC)c1ccc2cc(C(N)=O)/c(=N\NC(=O)c3ccncc3)oc2c1	97.7% (active)	54.3%
O=C(Nc1ccc(Cl)cc1C(=O)O)c1ccc2c(c1)C(=O)N(Cc1ccco1)C2=O	50% (active)	
COC(=O)c1c(/N=C/NOCc2ccc(Cl)cc2)sc2c1CCN(c1ncc(C(F)(F)F)cc1Cl)C2	-1.7% (inactive)	
CCOCCCNc1nc2c(C)cccn2c(=O)c1/C=C1\SC(=S)N(C(C)CC)C1=O (stereo not given)	94.5% (active)	
COc1ccc(C(=O)N/N=C/c2sc3ccccc3c2O)cc1	34.9% (inactive)	
O=C(Nc1ccn(Cc2ccccc2F)n1)c1ccc(COc2ccc(Br)cc2)cc1	-0.1% (inactive)	
CCOC(=O)c1c(/N=C/C2=C(O)CCCC2=O)sc2c1CCCC2	-0.2% (inactive)	
CC(C)OC(=O)CSc1nc(C(C)C)nc2ccccc12	1.3% (inactive)	
O=C(c1cccnc1)N1CCN(Cc2ccc3c(c2)OCO3)CC1	2.7% (inactive)	
COc1cc2ccccc2nn1	-0.9% (inactive)	
CN1CC=C2C(C#N)=C(N)C(C#N)(C#N)[C@H](c3ccoc3)[C@H]2C1	0.3% (inactive)	
Cc1ccc(S(=O)(=O)/N=C2/NC(=O)/C(=C\c3ccco3)S2)cc1	-3.4% (inactive)	
COc1ccc(NC(=O)CSc2ccc3c4c(cccc24)C(=O)c2ccccc2-3)cc1	77% (active)	96.6%
Cc1ccc(-n2c3c(cc(C(=O)NC4CCSC4=O)c2=O)C(=O)CCC3)cc1 (stereo not given)	-1.5% (inactive)	

Structure (SMILES)	inhibition (at 20 µM)	inhibition [1]
CN(C)c1ncc(/C=C2/C(=O)NC(=S)N(C3CCCCC3)C2=O)cn1	32.3% (inactive)	
COc1ccc([N+](=O)[O-])cc1/C=N/NC(=O)/C(=C\c1cccs1)NC(=O)c1ccccc1	-1.3% (inactive)	
CCOC(=O)CNC(=O)Cn1cnc2c(nnn2-c2ccccc2)c1=O	-0.8% (inactive)	
COc1cc(-n2nnnc2SC)c(OC)cc1Cl	2.2% (inactive)	
Clc1ccc(-c2cnn3c(-c4ccncc4)ccnc23)cc1	-1.1% (inactive)	
O=C(COC(=O)CCCOc1ccccc1)NNC(=O)c1ccc([N+](=O)[O-])cc1	-0.7% (inactive)	
O=C(Nc1ccc(O)cc1C(=O)O)c1ccc2c(c1)C(=O)N(Cc1ccco1)C2=O	24.6% (inactive)	
CCCN1C(=O)/C(=C/c2c(N3CCNC(=O)C3CC(=O)OC)nc3c(C)cccn3c2=O)SC1=S (stereo not given)	148% (inactive)	
Cc1ccc2nc(N/C(=N/S(=O)(=O)c3cccs3)c3ccccc3Cl)sc2c1	69.2% (active)	
O=C(CCl)Nc1ccc(N=Nc2ccccc2)cc1	-2.8% (inactive)	
O=C(Nc1ccc([N+](=O)[O-])cc1)N1CCCCCC1	-1.7% (inactive)	
COc1ccc(C)cc1-n1nnnc1SCC1CCCO1 (stereo not given)	1% (inactive)	
COc1ccc(OC)c(C2C3CN(C(C)C)CC=C3C(C#N)=C(N)C2(C#N)C#N)c1 (stereo not given)	-0.5% (inactive)	
COc1cc(/C=C2\C(=N)N3N=CSC3=NC2=O)ccc1OS(=O)(=O)c1ccccc1	10% (inactive)	
COc1ccc(NC(=O)c2ccccc2OCc2c(C)noc2C)cc1OC	2.3% (inactive)	
CC1=C(C#N)c2nc(N)c(C#N)c(C)c2/C1=C\c1ccc(C)cc1	15.6% (inactive)	
COCCN1C(=O)/C(=C/c2ccc(N3CCCC3)cc2C)SC1=S	147% (inactive)	
Cc1ccc(/C=C(\C#N)C(=O)Nc2cccc3ncccc23)o1	77.8% (active)	
Cc1oc2cc([N+](=O)[O-])c(O)c([N+](=O)[O-])c2c1C(=O)c1ccc(Cl)cc1	19.8% (inactive)	
CC1CCC2(CC1)NC(=O)N(Cc1cc(=O)n3ccsc3n1)C2=O (stereo not given)	-0.3% (inactive)	
Cc1cc(C)cc(N(C(C)C(=O)N2CCCC2)S(C)(=O)=O)c1 (stereo not given)	2.9% (inactive)	
